Screens from PubChem BioAssay.
KB-3-1 cytotox – kills parental KB-3-1 adenocarcinoma cells | KB-3-1 viability, CellTiter-Glo ATP luminescence, 72 h | Potency, µM (titrated, usually from 46.1 µM), most hits filed as cytotoxic | actives 1.4% (n = 400,000); also: % is scaled to controls: 0 for no effect and ±100 for the full control effect; nearly all actives have a fitted effect of over 60% in size
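Multi-concentration cytotoxicity screen in KB-3-1 cells grown in DMEM lacking phenol red with 10% FBS. After 72 h at 37 °C with compound, ATP-dependent luminescence was recorded.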
MCF10A rerep – induces DNA re-replication in MCF 10a normal breast cells; Potency, µM (series often up to 46.1 µM), without a hit: at the top dose activity, positive = re-replication, actives largely listed as activators; actives 2.9% (n = 350,000); MCF 10A DNA re-replication, Hoechst nuclear intensity, 48 h; also: % of control where 0% means no effect; nearly all actives have a fitted effect of over 50% in size
SW480 rerep – DNA re-replication induction in SW480 cells; SW480 DNA re-replication, Hoechst DNA content imaging, 48 h; Potency, µM (titrated, usually from 46.1 µM), for the others: top-dose re-replication activation, usual class: activators; actives 1.8% (n = 340,000); AID 624297; also: % of control where 0% means no effect; nearly all actives have a fitted effect of over 55% in size
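Treated cells incubate 48 hr (37 C, 5% CO2), are stained 40 min with Hoechst, and nuclear fluorescence is enumerated; a rise in nuclei with high DNA signal marks re-replication.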
KB-V1 MDR tox – KB-V1 MDR subline cytotoxicity. Potency, µM (titrated, usually from 46.1 µM), hits mostly cytotoxic. actives 3.4% (n = 400,000). KB-V1 MDR cells viability, CellTiter-Glo, 72 h; also: % is scaled to controls: 0 for no effect and ±100 for the full control effect; nearly all actives have a fitted effect of over 60% in size
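Compound-treated KB-V1 multidrug-resistant cells, 72 h, 37 degrees C; viability by CellTiter-Glo. Fitted qHTS curves give the values.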
ELG1 DNA repair – inhibitors of ELG1-dependent DNA repair in HEK293T cells; HEK293T ELG1-luciferase reporter, luminescence, 16 h; DNA damage induced by 5-fluorouridine; Potency, µM (series often up to 46.1 µM), for inactives: top-dose activity change, negative = inhibition, actives largely listed as inhibitors; actives 2.3% (n = 330,000); AID 504467; also: % is scaled to controls: 0 for no effect and ±100 for the full control effect; nearly all actives have a fitted effect of over 55% in size
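HEK293T cells expressing luciferase-tagged ELG1 (2,000/well) received 5-Fluorouridine plus compound or DMSO for 16 hr at 37 °C. Luciferase was read by ONE-Glo luminescence after 30 min at room temperature.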
Numbers without * were called inactive; i = inactive; ? = inconclusive; / = not tested or not shown; [ ] = dose if it differs, or a comment. Sampled rows, rich in hits. Any-hit rate of the full collection: about 8.2%. Calls follow the shape of the dose curve; as a rule, active = well fitted curve in the direction sought with a large enough effect; inconclusive = small, poorly fitted or top-dose-only effect, or another doubt; inactive = no such curve, though single readings can be large; an effect the other way counts as inactive or inconclusive. Potency is read from the fitted curve at half-maximal effect.

SMILES	KB-3-1 cytotox	MCF10A rerep	SW480 rerep	KB-V1 MDR tox	ELG1 DNA repair
Cc1ccc(NC(=O)c2nc(C)n(-c3ccc([N+](=O)[O-])cc3)n2)cc1	i	0.7%	-3.3%	11.6µM*	5.5%
O=C(C#Cc1ccccc1)c1cccc([N+](=O)[O-])c1	i	2.91µM*	7.31µM*	?	?
Cc1ccc(S(=O)(=O)N2C[C@H]3C(=O)C[C@@H](c4cccc(Cl)c4)N(S(=O)(=O)c4ccc(C)cc4)[C@H]3C[C@H]2c2cccc(Cl)c2)cc1	i	/	/	i	/
C/C(=N/Nc1nc(C)cc(-c2ccccc2)n1)c1ccco1	i	-0.2%	12.3%	16.4µM*	-25.7%
O=C(c1csc2c1CCCC2)N1CCN(c2cccc(C(F)(F)F)c2)CC1	i	?	6.4%	20.6µM*	-13.3%
CCN(CC)CCNC1=NCCn2c1cc1cc(OC)ccc12	i	?	?	i	-17.5%
Cc1cc(-c2nnc(-c3cc4ccccc4oc3=O)o2)c(C)n1-c1ccccc1	?	5.8µM*	?	?	?
COc1ccc(NC(=O)CSc2nnc3c4c(nc(-c5ccccc5)n23)CC(C)(C)OC4)cc1	i	10.2%	?	2.91µM*	18.4µM*
Cc1c(Cc2ccccc2)sc(/N=C/c2c(O)ccc3ccccc23)c1C(N)=O	i	11.6µM*	?	?	?
COc1ccccc1/C=C/C=N/Nc1cccc(C(=O)O)c1	i	20.6µM*	7.2%	i	?
COc1ccc(NC(=O)C(NC(=O)OC(C)(C)C)C(C)OCc2ccccc2)cc1 (centres undefined)	i	6.2%	-1.2%	4.11µM*	-1.3%
COc1ccc(C(N)c2csc(Nc3ccc(C(=O)NCCCO)cn3)n2)cc1 (centres undefined)	i	/	/	i	/
O=C(NCCc1nc2ccccc2n1CCCOc1ccccc1Cl)C1CCCCC1	i	/	/	i	/
Cc1cccc(C)c1-n1nnnc1C(c1ccnc2ccccc12)N1CCCN(C(=O)OC(C)(C)C)CC1 (centres undefined)	?	/	/	i	/
O=C(NCC1CCCO1)c1ccccc1NS(=O)(=O)c1cccc([N+](=O)[O-])c1 (centres undefined)	i	-1.3%	2.1%	i	-2.7%
O=C(/C=C/c1ccco1)Nc1sc2c(c1C(=O)O)CCC2	i	-0.7%	0.5%	i	?
Cc1ccc(/C=N/NC(=O)c2cccs2)cc1[N+](=O)[O-]	i	1.2%	-8.0%	14.6µM*	?
O=C(CN(Cc1cccs1)S(=O)(=O)c1ccc(S(=O)(=O)NC2CCCCC2)cc1)Nc1ccccc1	?	?	29.4%	13µM*	?
CN(C(=O)COC(=O)/C=C/c1cn(-c2ccccc2)nc1-c1ccc2c(c1)OCCO2)C1CCS(=O)(=O)C1 (centres undefined)	i	2.4%	-5.8%	i	20.6µM*
COc1ccc(OC)c(/C=C/C(=O)N2CCN(S(=O)(=O)c3cc(C)ccc3C)CC2)c1	i	?	93.0%	i	?
N#C/C(=C1/SCC(c2ccccc2Cl)S1)n1ccnc1 (centres undefined)	/	1.7%	0.7%	/	/
Cc1cc(C)c2c(C)ccnc2c1	i	/	/	i	/
C#C[C@]1(O)CC[C@H]2[C@H]3[C@H](CC[C@@]21C)C1=C(CC(=O)CC1)C[C@@H]3C	/	0.8%	-5.8%	/	/
COc1c(C)cc(Br)cc1C(=O)Nc1ccc(Cc2ccncc2)cc1	i	16.4µM*	?	i	?
COC(=O)c1cc(OC)c(OC)cc1NC(=O)C(C)Sc1ccc(C)cc1 (centres undefined)	i	3.66µM*	15.5%	?	?
SMILES	KB-3-1 cytotox	MCF10A rerep	SW480 rerep	KB-V1 MDR tox	ELG1 DNA repair
COc1ccc(-c2nn(CC(=O)NCc3ccccc3)c3c2cnc2ccc(F)cc23)cc1	i	/	/	i	/
CCc1nc(NC(C)C)c2oc3ccccc3c2n1	i	13.5%	-4.9%[9.22 µM]	i	-3.3%
O=C(Nc1ccc(OC(F)(F)F)cc1)C1CCN(S(=O)(=O)c2cccs2)CC1	20.6µM*	/	/	i	/
CCc1nnc(NC(=O)[C@@H]2CCCN2C(=O)c2cccs2)s1	i	/	/	?	/
CN(C)c1ccc(C=C(c2nnnn2-c2ccccc2)c2nnnn2-c2ccccc2)cc1	i	?	10.7%	?	11.6µM*
CCc1ccc(CNC(=O)C2CCCN(S(=O)(=O)c3ccc4c(ccn4C)c3)C2)cc1 (centres undefined)	i	/	/	i	/
O=C(Nc1ccc2c(c1)OCO2)c1cnn2c(C(F)(F)F)cc(-c3ccco3)nc12	i	-0.7%	-0.4%	i	?
CSCCC(N=C1NS(=O)(=O)c2ccccc21)C(=O)N1CCCC(C(N)=O)C1 (centres undefined)	i	-0.1%	3.3%	i	14.8%
Cc1ccc(S(=O)(=O)NCCN=C(CN2CCCC2)NS(=O)(=O)c2ccc(C)cc2)cc1	i	0.6%	6.6%	6.51µM*	-12.8%
c1ccc(Cn2nnnc2C(c2ccccc2)N2CCN(c3nc4ccccc4s3)CC2)cc1 (centres undefined)	i	-17.0%	-8.0%	i	15.0%
O=C(OC1C2C=CC1C1C(=O)NC21)c1ccccc1 (centres undefined)	i	/	/	i	/
Nc1ccc(C#Cc2c(-c3ccsc3)oc3ccc(N4CCOCC4)cc23)cc1	i	13µM*	3.4%	i	/
Oc1c(CN2CCOCC2)cc(CN2CCOCC2)c(O)c1O	i	1.2%	-1.7%	i	/
Cc1ccc(-n2cc3c(c2-c2ccccc2Br)c(=O)n(C)c(=O)n3C)cc1N	i	/	/	i	/
O=C(C1CCN(S(=O)(=O)c2cccc3nonc23)CC1)N1CCN(c2ccc(F)cc2)CC1	i	/	/	i	/
CC(S)C(=O)NCC(=O)O (centres undefined)	/	-4.7%	-6.9%	/	/
O=C(CN1C(=O)CC(c2ccccc2)Sc2ccccc21)Nc1cccc(Cl)c1 (centres undefined)	?	/	/	20.6µM*	/
Cc1ccc(N2C(=O)CN(Cc3sccc3C)C2=S)cc1C	?	?	0.4%	16.4µM*	4.3%
CCc1nc(SC)ncc1C(=O)NCc1cccc(Br)c1	i	/	/	i	/
Cc1oc(S(=O)(=O)N2CCOCC2)cc1C(=O)Nc1ccc(F)cc1	i	4.2%	?	?	23.1µM*
CCCOc1ccc(C2C(C(=O)c3ccc(C)o3)=C(O)C(=O)N2Cc2ccco2)cc1 (centres undefined)	i	-2.1%	?	18.4µM*	2.5%
O=[N+]([O-])c1ccccc1C=NN1CCCCCC1	i	2.1%	3.1%	i	/
CCC(C)(C)c1ccc(Oc2ccc(N)cc2)cc1	i	14.6µM*	18.1%	i	-1.7%
